High-throughput results deposited in PubChem BioAssay by Broad Institute.
SIRT5 inh: SIRT5 desuccinylase inhibitors, primary screen, biochemical, fluorescence imaging, single point, set 5; NAD-dependent protein deacylase sirtuin-5, mitochondrial (Homo sapiens), Q9NXA8; Purified SirT5, succinyl-peptide AMC, trypsin-coupled fluorescence; inhibition, % at 15 µM; 330,000 compounds, 1.1% hits; AID 652115, 2013; in the data active = inhibition above about 15%
Target sequence (Q9NXA8 whole entry, looked up): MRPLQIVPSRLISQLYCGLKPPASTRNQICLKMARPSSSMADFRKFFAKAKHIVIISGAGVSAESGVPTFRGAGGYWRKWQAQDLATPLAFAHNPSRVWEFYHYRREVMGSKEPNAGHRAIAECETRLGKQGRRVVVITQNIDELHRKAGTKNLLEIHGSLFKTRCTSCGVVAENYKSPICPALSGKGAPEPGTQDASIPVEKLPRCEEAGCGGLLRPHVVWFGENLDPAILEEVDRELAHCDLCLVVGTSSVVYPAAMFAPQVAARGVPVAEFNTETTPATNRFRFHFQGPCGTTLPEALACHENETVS
Casp6 inh: human caspase-6 inhibitors, primary screen, biochemical, VEID-R110 fluorescence, single point, set 2; P55212; purified caspase-6, Z-VEID-R110 cleavage fluorescence; inhibition, % at 12.5 µM; 350,000 compounds, 0.53% hits;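 active = mean inhibition across replicates at least about 35%, with every replicate also reaching that limit, limit read from the data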
Target sequence (P55212 24-179 limits assumed): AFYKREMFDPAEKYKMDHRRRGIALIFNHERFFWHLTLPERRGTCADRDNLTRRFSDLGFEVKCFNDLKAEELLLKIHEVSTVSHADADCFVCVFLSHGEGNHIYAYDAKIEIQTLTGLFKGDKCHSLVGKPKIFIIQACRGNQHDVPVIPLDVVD
Target sequence (P55212 194-293 limits assumed): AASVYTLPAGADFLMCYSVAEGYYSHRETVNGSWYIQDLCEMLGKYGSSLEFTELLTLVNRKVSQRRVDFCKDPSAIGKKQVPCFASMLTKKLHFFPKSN
FGF22 binding-1: binders of human FGF22 protein, primary screen, FGF22 synaptogenesis inhibitor project, biophysical, thermal shift, single point; 340,000 compounds, 1.5% hits; AID 651658, 2012; Fibroblast growth factor 22 (Homo sapiens), Q9HCT0; recombinant FGF22 thermal shift, SYPRO orange fluorescence; percent of sucrose octasulfate shift, DMSO zero; activity (Tm shift, normalised), % at 9.99 µM;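 active = mean Tm shift, scaled 0 neutral to 100 positive control, at about 1.3% or above, every replicate too, limit read from the data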
ERAP1 inh: human ERAP1 aminopeptidase inhibitors, primary screen, biochemical, single point, plate reader | AID 652197, 2013 | inhibition, % at 10.7 µM | Endoplasmic reticulum aminopeptidase 1 (Homo sapiens), Q9NZ08 | 340,000 compounds, 0.15% hits | recombinant ERAP1, Leu-AMC fluorescence, 60 min;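 active = mean replicate inhibition of at least 30%, or all replicates individually reaching that 30% level; inactive = mean below 30% and not every replicate reaching it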
FGF22 binding-2: binders of human FGF22 protein, dose response, FGF22 synaptogenesis inhibitor project, biophysical, thermal shift, cherry-pick retest; shares compounds with FGF22 binding-1; recombinant FGF22 thermal shift, SYPRO orange fluorescence; thermal shift activity, °C (ΔTm) at 38 µM; 1,000 compounds, 2% hits;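 active = fitted rise in melting shift crosses a set limit at or below the top valid dose tested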
TSA no protein: compound-only thermal shift signal without protein, dose response, artefact control for FGF22 binder project, biochemical, cherry-picked samples, RT-PCR instrument; shares compounds with FGF22 binding-1; compound-only SYPRO orange thermal shift counter-screen, no protein; AC50, µM (titrated, usually from 38 µM); 1,000 compounds, 2% hits; AID 743019, 2013;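 active = rising signal whose fitted curve reaches the 0.54 level within the top valid dose, showing a melting point, actives reach about 13 µM in these data; inactive = the rest, including activity in the opposite direction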; also: value is where the raw curve crosses a fixed level and not half-maximal
Numbers stand for hits; . = inactive; / = no result given. Only some compounds are listed: those with a hit (about 3.1% of all), similar ones and a draw of the others.

SMILES | SIRT5 inh | Casp6 inh | FGF22 binding-1 | ERAP1 inh | FGF22 binding-2 | TSA no protein
O=C(Nc1ccccc1)N1C[C@H]2[C@@H](c3ccccc31)[C@@H](CO)N2C(=O)c1ccncc1 | . | . | 1.4 | . | . | .
C[C@@H]1CN([C@@H](C)CO)C(=O)c2cc(NS(=O)(=O)c3ccccc3)ccc2O[C@H]1CN(C)S(=O)(=O)c1cccs1 | . | . | . | . | / | /
O=C(C[C@H]1C=C[C@H](NC(=O)c2ccncc2)[C@H](CO)O1)Nc1ccc(-c2ccccc2)cc1 | . | . | / | . | / | /
C[C@@H]1CCCCO[C@@H](CN(C)CC2CCCCC2)[C@@H](C)CN([C@@H](C)CO)C(=O)c2cc(NC(=O)Nc3ccc4c(c3)OCO4)ccc2O1 | . | . | / | . | / | /
Nc1nccc(-c2ccc(-n3cccc3)cc2)n1 | . | . | 2.3 | . | . | .
COc1ccc(S(=O)(=O)Nc2cccc3ccc(O)cc23)cc1 | . | . | . | / | / | /
O=C(CCc1ccc(S(=O)(=O)N2CCOCC2)cc1)Nc1ccccc1F | . | . | 1.5 | . | . | .
CCCN1C[C@H](C)[C@H](OC)CN(C)C(=O)c2cc(NC(=O)c3cnccn3)ccc2OC[C@H]1C | . | . | . | . | / | /
COc1ccc(C(=O)N=c2sc3ccccc3n2C)cc1OC | . | . | 1.6 | . | . | .
CCCC/C(O)=C1\C(=O)CC(C)(C)CC1=Nc1ccccc1OC | . | . | . | . | / | /
O=[N+]([O-])c1c(Nc2ccccc2O)cc(Cl)c2nonc12 | . | . | . | . | / | /
CCS(=O)(=O)Nc1ccc2c(c1)C(=O)N(C)C[C@@H](OC)[C@@H](C)CN(C)[C@@H](C)CO2 | . | . | . | . | / | /
CCc1ccc(/C=C2\C(=N)N3N=C(CC(=O)N4CCCCC4)SC3=NC2=O)cc1 | . | . | . | . | / | /
CCOC(=O)c1c(N)sc(C(=O)Nc2ccccc2)c1C | . | . | 2.9 | . | . | .
O=C(O)CCN1C(=O)/C(=C\c2ccc(OCc3ccccc3)c(OCc3ccccc3)c2)SC1=S | . | . | . | . | / | /
NS(=O)(=O)c1ccc(NC(=O)Nc2cccc(Cl)c2)cc1 | . | . | 2.2 | . | . | .
CC(=O)N1[C@@H](CO)[C@@H](c2ccccc2)[C@@H]1CN(CC1CCC1)C(=O)CN(C)C | . | . | . | . | / | /
CCC(=O)N[C@H]1C=C[C@H](CC(=O)NCCN2CCCCC2)O[C@H]1CO | . | . | . | . | / | /
CC(C)(C)c1ccc(C2CC2C(=O)N/N=C\c2ccc[nH]2)cc1 (stereo not given) | / | . | 2.0 | . | . | .
COc1ccc(NC(=O)N[C@H]2CC[C@@H](CCn3cc(-c4ccc(OC)cc4)nn3)O[C@@H]2CO)cc1 | . | . | 1.3 | . | . | .
COc1ccccc1NS(=O)(=O)c1cccc(NC(=O)c2cc3ccccc3oc2=O)c1 | . | . | 1.8 | . | . | .
O=C(CN1CCCC1)Nc1ccc(OC(F)(F)F)cc1 | . | . | 26 | . | . | .
O=C(c1ccccn1)N1C[C@H]2[C@@H](c3ccccc31)[C@@H](CO)N2C(=O)c1ccccn1 | . | . | 11 | . | . | .
CO[C@H]1CN(C)C(=O)c2ccc(NC(=O)C3CCCCC3)cc2OC[C@@H](C)NC[C@@H]1C | . | . | . | . | / | /
C[C@@H]1CN([C@@H](C)CO)S(=O)(=O)c2ccc(-c3ccc(F)cc3)cc2O[C@@H]1CN(C)C(=O)Nc1ccccc1F | . | . | 1.7 | . | . | .
SMILES | SIRT5 inh | Casp6 inh | FGF22 binding-1 | ERAP1 inh | FGF22 binding-2 | TSA no protein
C[C@@H]1CCCCO[C@@H](CN(C)CC2CCCCC2)[C@H](C)CN([C@@H](C)CO)C(=O)c2cc(NC(=O)Nc3ccccc3)ccc2O1 | . | . | . | . | / | /
OC[C@H]1[C@@H](c2ccc(-c3ccccc3)cc2)[C@@H]2CN(Cc3ccccn3)CCCCN12 | . | . | . | . | / | /
NC(c1ccc(F)c(F)c1)c1nc(-c2cncnc2)cs1 (stereo not given) | . | . | 37.9 | . | . | .
O=C(N/N=C/c1c[nH]c2ccccc12)C1CC1c1ccccc1 (stereo not given) | . | . | 1.5 | . | . | .
COc1ccc(Nc2nc(C)nc3c2oc2ccccc23)c(OC)c1 | . | . | . | . | / | /
CC(=O)c1ccc(NC(=O)c2noc(C(C)C)c2[N+](=O)[O-])cc1 | . | . | 1.7 | . | . | .
C[C@H](CO)N1C[C@H](C)[C@@H](CN(C)Cc2cccnc2)Oc2cc(Br)ccc2S1(=O)=O | . | . | . | . | / | /
CC(=O)Nc1ccc(C(=O)N/N=C/c2cc(Br)cc(Br)c2O)cc1 | . | . | 2.8 | . | . | .
Cc1ccc(C(=O)Nc2nc(=O)n(C(=O)C3CC3)s2)cc1 | . | . | 1.3 | . | . | .
Cc1ccc(NC(=O)CN2C(=O)NC(Cc3c[nH]c4ccccc34)C2=O)cc1 (stereo not given) | . | . | 1.7 | . | . | .
NC(=O)c1sc2nc(-c3ccccc3)ccc2c1N | . | . | . | . | / | /
O=C(CN1C(=O)NC(Cc2c[nH]c3ccccc23)C1=O)Nc1ccc(Br)cc1F (stereo not given) | . | . | 2.3 | . | . | .
CCc1ccc(NC(=O)c2ccc(-n3cncn3)c([N+](=O)[O-])c2)cc1 | . | . | 2.3 | . | . | .
CC(O)CC(C(=O)NNc1ccccc1)C(=O)NNc1ccccc1 (stereo not given) | . | . | . | . | / | /
COc1cc(/C=C/C(=O)OCC(=O)Nc2cc(S(=O)(=O)N3CCOCC3)ccc2Cl)cc(OC)c1OC | . | . | . | . | / | /
O=C(Cc1c[nH]c2ccccc12)N1CCN(S(=O)(=O)c2cccc(Cl)c2Cl)CC1 | . | . | 2.9 | . | . | .
C=CCOc1ccc2c(c1)C(=NO)c1cc(OCC=C)ccc1-2 | . | . | 13.7 | . | . | .
Cc1cc(NC(=O)CSc2nc(N)c(NC(=O)c3ccccc3F)c(=O)[nH]2)no1 | . | . | . | . | / | /
